Records with an inconclusive call do not appear. Where a call stands in place of a potency, no number is given. Unmarked numbers belong to inactive results. Calls of active or inactive are those of the source. Calls follow the shape of the dose curve; as a rule, active = well fitted curve in the direction sought with a large enough effect; inconclusive = small, poorly fitted or top-dose-only effect, or another doubt; inactive = no such curve, though single readings can be large; an effect the other way counts as inactive or inconclusive.
Legend:
[1] = system: C33A; test: Primary qHTS to identify gynecologic anti-cancer compounds using libraries of approved drugs and bioactive compounds (AID 1345084); conditions: Gynecologic cancer cell panel viability, ATPlite luminescence, 48 h; series mostly up to 57.5 µM; also: nearly all actives have a fitted effect of over 55% in size
Method in brief: (§1)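 Five-concentration response, 48 h; readout is ATP-driven luciferase luminescence.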

[2] = system: CAOV3; test: as above; conditions: Gynecologic cancer cell panel viability, ATPlite luminescence, 48 h; series mostly up to 57.5 µM
Method in brief: as §1

[3] = system: CASKI; test: as above; conditions: Gynecologic cancer cell panel viability, ATPlite luminescence, 48 h; series mostly up to 57.5 µM
Method in brief: as §1

[4] = system: Es-2; test: as above; conditions: Gynecologic cancer cell panel viability, ATPlite luminescence, 48 h; series mostly up to 57.5 µM
Method in brief: as §1

[5] = system: Hek293T; test: as above; conditions: Gynecologic cancer cell panel viability, ATPlite luminescence, 48 h, control line for the selectivity index; series mostly up to 57.5 µM
Method in brief: as §1

[6] = system: JEG-3; test: as above; conditions: Gynecologic cancer cell panel viability, ATPlite luminescence, 48 h; series mostly up to 57.5 µM
Method in brief: as §1

[7] = system: OV90; test: as above; conditions: Gynecologic cancer cell panel viability, ATPlite luminescence, 48 h; series mostly up to 57.5 µM
Method in brief: as §1

[8] = system: SKOV3; test: as above; conditions: Gynecologic cancer cell panel viability, ATPlite luminescence, 48 h; series mostly up to 57.5 µM
Method in brief: as §1

[9] = system: Tov-21-G; test: as above; conditions: Gynecologic cancer cell panel viability, ATPlite luminescence, 48 h; series mostly up to 57.5 µM
Method in brief: as §1

[10] = system: Tov112D; test: as above; conditions: Gynecologic cancer cell panel viability, ATPlite luminescence, 48 h; series mostly up to 57.5 µM
Method in brief: as §1

[11] = system: HeLa; test: as above; conditions: Gynecologic cancer cell panel viability, ATPlite luminescence, 48 h; series mostly up to 57.5 µM
Method in brief: as §1

[12] = system: PA-1; test: as above; conditions: Gynecologic cancer cell panel viability, ATPlite luminescence, 48 h; series mostly up to 57.5 µM
Method in brief: as §1

[13] = qHTS assay to identify inhibitors of the type 1 interferon - major histocompatibility complex class I in skeletal muscle: Counter screen cell viability and HiBit confirmation (AID 1347412); conditions: iHSKM muscle cells + IFN-b, HiBiT or CellTiter-Glo, 24 h; also: nearly all actives have a fitted effect of over 60% in size
Method in brief: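 After 24 h with human IFN-beta (4 ng/ml) and compound titrations (top 46 uM final, 1:3, 12 points), HLA-B HiBit myoblasts were lysed for either Nano-Glo HiBiT luminescence or CellTiter Glo viability on paired plates.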
Potency is read from the fitted curve at half-maximal effect.

Structure (SMILES)	Potency [1]	Potency [2]	Potency [3]	Potency [4]	Potency [5]	Potency [6]	Potency [7]	Potency [8]	Potency [9]	Potency [10]	Potency [11]	Potency [12]	Potency ([13]; HiBiT)	Potency ([13]; Viability)	activity change, negative = inhibition ([13]; Viability, at 45.9 µM (top of the series))
CCCCNc1ccc(-c2ccc(CN3CCOCC3)cn2)c(NC2CCC(O)CC2)c1 (stereo not drawn)	inactive	1.78 µM (active)	inactive	inactive	inactive	inactive	inactive	inactive	inactive	inactive					
O=C(NOCC(O)CO)c1ccc(F)c(F)c1Nc1ccc(I)cc1F (stereo not drawn)	inactive	inactive	inactive		inactive	inactive		inactive		inactive	inactive				
Cc1cc(Nc2ccc(NC(=O)c3ccc(Nc4ccnc5ccccc45)cc3)cc2)nc(N)n1	5.62 µM (active)	2.24 µM (active)	3.55 µM (active)		25.1 µM (active)	28.2 µM (active)	3.98 µM (active)	3.98 µM (active)	10 µM (active)	25.1 µM (active)	11.2 µM (active)	20 µM (active)			
Cc1cccc2c1NC(=O)C2(c1ccc(O)cc1)c1ccc(O)cc1	inactive	inactive	inactive	inactive		inactive		inactive							
COc1ccc(Oc2cc(C)c(-c3csc(NC(=O)c4ccncc4)n3)c(C)c2)cc1	inactive	inactive	0.891 µM (active)					1 µM (active)		inactive					
CC(C)c1cccc2c(-c3ccccc3)cc(-c3ccc(-c4ccc(C(=O)O)cc4)[nH]3)nc12	inactive	inactive		inactive	inactive	inactive	inactive	inactive			inactive	inactive			
Cc1c(F)cc(C(=O)NC2CC2)cc1-c1c(F)cn2c(C(C)(C)C)nnc2c1F	inactive	inactive		inactive	inactive	inactive	inactive	inactive	inactive	inactive	inactive	inactive			
CC1=CC2C(CC1OC1OC(CO)C(O)C(O)C1O)C(C)CC(=O)C2C(C)C (stereo not drawn)	inactive	inactive		inactive	inactive	inactive	inactive	inactive	inactive	inactive	inactive	inactive			
CC1(C)CC[C@]2(C(=O)O[C@@H]3O[C@H](CO)[C@@H](O)[C@H](O)[C@H]3O)CC[C@]3(C)C(=CCC4[C@@]5(C)C[C@@H](O)[C@H](O)[C@@](C)(CO)C5CC[C@]43C)C2[C@@H]1O (stereo partly drawn)	inactive	inactive	inactive		inactive	inactive	inactive	inactive	inactive	inactive	inactive	inactive			
C(#Cc1nc2ncccc2nc1OCCN1CCCC1)c1ccccc1	7.08 µM (active)	7.08 µM (active)	17.8 µM (active)	3.55 µM (active)	10 µM (active)			14.1 µM (active)	14.1 µM (active)	14.1 µM (active)		6.31 µM (active)			
COC(=O)Cc1cc2c(c([N+](=O)[O-])c1)N(C(=O)CC[C@H](N)C(=O)O)CC2	inactive	inactive		inactive	inactive	inactive	inactive	inactive	inactive	inactive	inactive	inactive			
C=C1C(=O)O[C@@H]2C/C(C)=C\C(=O)/C=C(\C)[C@@H](OC(=O)/C(C)=C\C)[C@H](O)[C@@H]12	10 µM (active)	7.94 µM (active)	inactive	4.47 µM (active)	7.94 µM (active)	7.08 µM (active)		11.2 µM (active)	7.94 µM (active)	11.2 µM (active)		2.82 µM (active)			
Cc1cc2c(F)c(Oc3ncnn4cc(OCC(C)O)c(C)c34)ccc2[nH]1 (stereo not drawn)	inactive	inactive	inactive	inactive			inactive	inactive	inactive	inactive					
Cc1ccc(-c2ccc3ncc4c(c3n2)n(C2CCN(C(=O)[C@H](C)O)CC2)c(=O)n4C)cn1	0.282 µM (active)	0.708 µM (active)	0.794 µM (active)		0.355 µM (active)	7.08 µM (active)		1.41 µM (active)		0.0891 µM (active)	1 µM (active)	0.631 µM (active)			
CC(=O)OC1/C(C)=C/C(=O)C(OC(C)=O)C(C)(C)/C=C/C(C)C(=O)C2(OC(C)=O)CC(C)C(OC(=O)c3ccccc3)C12 (stereo not drawn)	inactive	inactive	inactive		inactive	inactive	inactive	inactive	inactive	inactive	inactive				
O=C(NCc1cccc(O)c1)Nc1nc(-c2ccncc2)cs1	inactive	inactive	inactive	inactive	inactive	inactive	inactive	inactive	inactive	inactive		inactive			
CC[C@@H](N)CNc1ccnc(-c2cc(-c3cnn(C)c3)ccc2O)n1	8.91 µM (active)	inactive	3.98 µM (active)	20 µM (active)	11.2 µM (active)	12.6 µM (active)			8.91 µM (active)	10 µM (active)		7.94 µM (active)			
Cc1cnc(Nc2ccc(F)cc2Cl)nc1-c1c[nH]c(C(=O)NC(CO)c2cccc(Cl)c2)c1 (stereo not drawn)	inactive	inactive	inactive	inactive	inactive	inactive		inactive		inactive		8.91 µM (active)			

Structure (SMILES)	Potency [1]	Potency [2]	Potency [3]	Potency [4]	Potency [5]	Potency [6]	Potency [7]	Potency [8]	Potency [9]	Potency [10]	Potency [11]	Potency [12]	Potency ([13]; HiBiT)	Potency ([13]; Viability)	activity change, negative = inhibition ([13]; Viability, at 45.9 µM (top of the series))
CC(C)CCC(=O)CC1c2ccccc2C(=O)N1c1ccc2ccc(Cl)nc2n1 (stereo not drawn)	inactive	inactive	inactive	inactive	inactive		inactive		inactive	8.91 µM (active)		inactive			
Cc1c(NC(=O)c2cc(C(N)=O)nc3cc(F)ccc23)c(C(F)(F)F)nn1Cc1ccc(C#N)cc1	inactive	inactive	inactive	inactive	inactive	inactive	inactive	2.24 µM (active)	inactive	inactive		inactive			
CC(=O)O[C@@](C)(C(=O)/C=C/C(C)(C)O)[C@H]1[C@H](O)C[C@@]2(C)[C@@H]3CC=C4[C@@H](C=C(O)C(=O)C4(C)C)[C@]3(C)C(=O)C[C@]12C	inactive	0.282 µM (active)	4.47 µM (active)			inactive	4.47 µM (active)		2.82 µM (active)		2.51 µM (active)	11.2 µM (active)			
C=C(C)C(=O)O[C@H]1C[C@@](C)(O)C(=O)CC(O)/C(C)=C\[C@H]2OC(=O)C(=C)[C@H]12 (stereo partly drawn)	inactive	inactive	inactive		inactive	inactive	inactive			inactive	inactive				
Cc1ncc(CCCN(C)C)cc1Nc1ncc2c(n1)-c1ccc(C(F)(F)F)cc1NC(=S)C2	inactive	inactive	inactive			inactive			inactive						
CCN1CCN(Cc2ccc(Nc3ncc(F)c(-c4cc(F)c5nc(C)n(C(C)C)c5c4)n3)nc2)CC1	inactive	inactive	inactive	inactive	inactive	inactive	inactive			inactive			8.83 µM (active)	22.2 µM (active)	
C=CC(C)(C)c1[nH]c2cc3c(cc2c1CC1NC(=O)C2=CCCN2C1=O)C=CC(C)(C)O3 (stereo not drawn)	inactive	inactive	inactive		inactive	inactive	inactive	inactive	inactive	inactive	inactive				
CNC(=O)c1ccccc1Nc1cc(Nc2ccc(N3CCOCC3)cc2OC)ncc1C(F)(F)F	inactive	inactive	inactive	inactive	inactive	inactive	inactive	inactive		inactive		15.8 µM (active)			
COc1cc(O)cc(C)c1C(=O)O[C@@H]1[C@H](O)[C@@H](CO)O[C@H]1n1ccc(=O)[nH]c1=O	inactive	inactive	inactive			inactive	inactive	inactive		inactive	inactive	3.98 µM (active)			
CN1C2CCC1CC(OC(=O)[C@H](CO)c1ccccc1)C2 (stereo partly drawn)	inactive	inactive	inactive		inactive	inactive									
COCCN1CCN(Cc2ccc(-c3n[nH]c4c3C(=O)c3c(NC(=O)NN5CCOCC5)cccc3-4)cc2)CC1	inactive	inactive	0.282 µM (active)	0.316 µM (active)	0.178 µM (active)	inactive	inactive		0.282 µM (active)	0.316 µM (active)		0.251 µM (active)	0.0701 µM (active)		44.8%
COc1ccc2c(OC)c3ccoc3nc2c1OC	inactive	inactive	inactive	inactive	inactive	inactive	inactive	inactive	inactive	inactive		inactive			
CC(=O)O[C@@H]1C[C@H](O)[C@@]23CO[C@H](O)[C@]1(C)C2C[C@@H](O)[C@]1(C)C3C(=O)[C@H](OC(C)=O)[C@@]2(C)[C@H](c3ccoc3)C[C@H]3O[C@]321 (stereo partly drawn)	1.12 µM (active)	1.12 µM (active)	inactive	0.501 µM (active)	2.51 µM (active)	inactive				0.316 µM (active)		0.562 µM (active)			
COc1cc2c(NC3CCN(CC4CCCCC4)CC3)nc(N3CCCN(C(C)C)CC3)nc2cc1OCCCN1CCCCC1	14.1 µM (active)	3.98 µM (active)		3.98 µM (active)	20 µM (active)	5.62 µM (active)	3.16 µM (active)	3.98 µM (active)	20 µM (active)	7.94 µM (active)		5.62 µM (active)		24.9 µM (active)	
NC(=O)c1cnc(NCCc2ccc(O)c(Cl)c2)nc1NCc1ccccc1	inactive	inactive		15.8 µM (active)	20 µM (active)	inactive	inactive		7.94 µM (active)	12.6 µM (active)	25.1 µM (active)	10 µM (active)			
CC1(C)CCCC2(C)C=C(C(=O)O)C(O)CC12 (stereo not drawn)	inactive		inactive	inactive	inactive	inactive	inactive	inactive	inactive	inactive	inactive	inactive			
O=C(/C=C\n1cnc(-c2cc(C(F)(F)F)cc(C(F)(F)F)c2)n1)N1CC(F)(F)C1	inactive	2.82 µM (active)		3.16 µM (active)	1.58 µM (active)		inactive				17.8 µM (active)	1.41 µM (active)			

— PubChem BioAssay (NCATS)
